Laboratory results published in PubChem BioAssay AID1159580 (chemical genetic matrix, 2015).
The campaign covered roughly 5,500 compounds. About 2,000 (36%) were called active. Not shown: some 18% with an inconclusive outcome. No stated cut-off is given here; in the data, active means normalized growth mostly below about 0.91 (no sharp cut-off); inconclusive means no clear call, values can overlap the other calls; inactive means mostly above about 0.92. The list shows a part of the results.

Test: chemical genetic growth profiling, strain panel (AID 1159580);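 further: tested at 20 µM; growth read once vehicle control cultures reached saturation at 30 °C; 1 = growth at the plate median or of vehicle wells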
Conditions: S. cerevisiae deletion strains, growth OD
[1] = locus YDL101C, strain DUN1, stronger effect = lower value
[2] = locus YHR030C, strain SLT2, stronger effect = lower value

Measured: normalized growth

COc1ccc(S(=O)(=O)Nc2ccccc2Oc2ccc(Cl)cc2Cl)cc1OC
inactive: locus YAL013W, strain DEP1, stronger effect = lower value 1.01 | locus YBR229C, strain ROT2, stronger effect = lower value 1.01 | locus YCL061C, strain MRC1, stronger effect = lower value 1.07 | [1] 1.08 | locus YDL134C, strain PPH21, stronger effect = lower value 1.01 | locus YDR150W, strain NUM1, stronger effect = lower value 0.933 | locus YEL061C, strain CIN8, stronger effect = lower value 0.999 | locus YGR078C, strain PAC10, stronger effect = lower value 1.04 | locus YGR229C, strain SMI1, stronger effect = lower value 0.995 | [2] 1.06 | locus YHR087W, strain rtc3, stronger effect = lower value 0.988 | locus YJL187C, strain SWE1, stronger effect = lower value 1 | locus YJR043C, strain POL32, stronger effect = lower value 1.05 | locus YJR075W, strain HOC1, stronger effect = lower value 1 | locus YKL190W, strain CNB1, stronger effect = lower value 1.01 | locus YLR039C, strain RIC1, stronger effect = lower value 1.06 | locus YLR058C, strain SHM2 (second series), stronger effect = lower value 0.988 | locus YLR085C, strain ARP6, stronger effect = lower value 1.08 | locus YLR262C, strain YPT6, stronger effect = lower value 0.99 | locus YML094W, strain GIM5, stronger effect = lower value 1 | locus YMR219W, strain ESC1, stronger effect = lower value 1 | locus YMR263W, strain SAP30, stronger effect = lower value 0.967 | locus YMR307W, strain GAS1, stronger effect = lower value 0.986 | locus YNL128W, strain TEP1, stronger effect = lower value 1 | locus YNL153C, strain GIM3, stronger effect = lower value 1.03 | locus YNL298W, strain CLA4 (second series), stronger effect = lower value 1.05 | locus YNL322C, strain KRE1, stronger effect = lower value 0.988 | locus YNR030W, strain Alg12, stronger effect = lower value 1.02 | locus YPL055C, strain LGE1, stronger effect = lower value 0.959 | locus YPL241C, strain CIN2, stronger effect = lower value 1.03 | locus YPR135W, strain CTF4, stronger effect = lower value 1.03

N#Cc1ccc(S(=O)(=O)Nc2ccccc2Oc2ccc(Cl)cc2Cl)cc1
inactive: locus YAR019C, strain CDC15, stronger effect = lower value 0.98 | locus YBL105C, strain PKC1, stronger effect = lower value 0.98 | locus YBR135W, strain CKS1, stronger effect = lower value 0.976 | locus YBR136W, strain MEC1, stronger effect = lower value 0.985 | locus YBR160W, strain CDC28, stronger effect = lower value 0.983 | locus YDL017W, strain CDC7, stronger effect = lower value 0.979 | locus YDL028C, strain MPS1, stronger effect = lower value 0.979 | [1] 0.986 | locus YDL108W, strain KIN28, stronger effect = lower value 0.973 | locus YDL132W, strain cdc53, stronger effect = lower value 0.979 | locus YDL214C, strain PRR2, stronger effect = lower value 0.968 | locus YDR052C, strain DBF4, stronger effect = lower value 0.979 | locus YDR054C, strain cdc34, stronger effect = lower value 0.974 | locus YDR226W, strain ADK1, stronger effect = lower value 0.969 | locus YDR477W, strain SNF1, stronger effect = lower value 0.935 | locus YER123W, strain YCK3, stronger effect = lower value 0.948 | locus YER133W, strain GLC7, stronger effect = lower value 0.928 | locus YFL009W, strain cdc4, stronger effect = lower value 0.987 | locus YFL029C, strain CAK1, stronger effect = lower value 0.979 | locus YFR003C, strain YPI1, stronger effect = lower value 0.974 | locus YFR019W, strain FAB1, stronger effect = lower value 0.955 | locus YFR028C, strain CDC14, stronger effect = lower value 0.98 | locus YGR040W, strain KSS1, stronger effect = lower value 0.945 | locus YGR052W, strain FMP48, stronger effect = lower value 0.985 | locus YGR092W, strain DBF2, stronger effect = lower value 0.879 | [2] 0.88 | locus YHR079C, strain IRE1, stronger effect = lower value 0.931 | locus YHR082C, strain KSP1, stronger effect = lower value 1.07 | locus YHR205W, strain SCH9, stronger effect = lower value 0.936 | locus YIL147C, strain SLN1, stronger effect = lower value 0.986 | locus YJL095W, strain BCK1, stronger effect = lower value 0.905 | locus YJL128C, strain PBS2, stronger effect = lower value 0.961 | locus YJL157C, strain FAR1, stronger effect = lower value 0.947 | locus YJR016C, strain ILV3, stronger effect = lower value 0.97 | locus YJR066W, strain TOR1 (second series), stronger effect = lower value 0.9 | locus YJR066W, strain TOR1, stronger effect = lower value 1.04 | locus YKL048C, strain ELM1, stronger effect = lower value 0.959 | locus YKL067W, strain YNK1, stronger effect = lower value 0.973 | locus YKL101W, strain HSL1, stronger effect = lower value 0.957 | locus YKL193C, strain SDS22, stronger effect = lower value 0.978 | locus YKL203C, strain TOR2, stronger effect = lower value 1.02 | locus YLR133W, strain CKI1, stronger effect = lower value 0.972 | locus YLR403W, strain SFP1, stronger effect = lower value 0.912 | locus YML070W, strain DAK1, stronger effect = lower value 0.94 | locus YMR001C, strain CDC5, stronger effect = lower value 0.982 | locus YMR205C, strain PFK2 (second series), stronger effect = lower value 0.972 | locus YMR277W, strain FCP1, stronger effect = lower value 0.973 | locus YNL006W, strain LST8, stronger effect = lower value 0.977 | locus YNL020C, strain ARK1, stronger effect = lower value 0.965 | locus YNL161W, strain CBK1, stronger effect = lower value 0.982 | locus YNL183C, strain NPR1, stronger effect = lower value 1.08 | locus YNL207W, strain RIO2, stronger effect = lower value 0.979 | locus YNL222W, strain SSU72, stronger effect = lower value 0.978 | locus YNL307C, strain MCK1 (second series), stronger effect = lower value 0.965 | locus YOL078W, strain AVO1, stronger effect = lower value 0.971 | locus YOL136C, strain PFK27, stronger effect = lower value 0.967 | locus YOR061W, strain CKA2, stronger effect = lower value 0.872 | locus YOR119C, strain RIO1, stronger effect = lower value 1.01 | locus YOR231W, strain MKK1, stronger effect = lower value 1.01 | locus YOR329C, strain SCD5, stronger effect = lower value 0.982 | locus YPL031C, strain PHO85, stronger effect = lower value 0.926 | locus YPL153C, strain RAD53, stronger effect = lower value 0.945 | locus YPL204W, strain HRR25, stronger effect = lower value 0.949 | locus YPL209C, strain IPL1, stronger effect = lower value 0.983 | locus YPL256C, strain CLN2, stronger effect = lower value 0.967 | locus YPR025C, strain CCL1, stronger effect = lower value 0.976 | locus YPR106W, strain ISR1, stronger effect = lower value 0.96 | locus YPR111W, strain DBF20, stronger effect = lower value 0.963 | strain NNK1, stronger effect = lower value 0.981 | strain TSCII, stronger effect = lower value 0.99
active: locus YLR113W, strain HOG1, stronger effect = lower value 0.836
